# From the supplement of paper PMC11172423
# Test system: Madurella mycetomatis MM55
# Test: growth relative to untreated control; higher = less inhibition, active = 20 or less
# Details: 100 µM
# Summary of the method: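 Viability readout used either MTS (2 h, 490 nm) or resazurin (600 nm). Before this, hyphal fragments of M. mycetomatis MM55 or F. senegalensis CBS197.79 in colourless RPMI 1640 with L-glutamine and MOPS (68–72% transmission at 660 nm) had been exposed in 96-well plates to compound at 100 or 25 µM for 7 days at 37 °C. Growth denotes metabolic activity relative to the untreated growth control, with a medium-plus-dye blank subtracted from both.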
row,SMILES,growth
1,CCS(=O)(=O)N1CC(CC#N)(n2cc(-c3ncnc4[nH]ccc34)cn2)C1,80.3% (inactive)
2,C[C@H](NC(=O)c1cc2nc(C(F)(F)F)ccc2[nH]1)c1ccccc1,56.8% (inactive)
3,N#Cc1ccc(-c2n[nH]c3ccc(-c4n[nH]c(CC(F)(F)F)n4)cc23)cc1,114% (inactive)
4,FC(F)(F)c1ccc(CNc2ccc(Cc3c[nH]c4ncc(Cl)cc34)cn2)cn1,95.5% (inactive)
5,Cc1cc2c(cc1Cl)N(C(=O)Nc1cc(F)cc(-c3cncnc3)c1)CC2,49.7% (inactive)
6,C=CC(=O)Nc1cc(Nc2nccc(-c3cn(C)c4ccccc34)n2)c(OC)cc1N(C)CCN(C)C,2.43% (active)
7,O=C(c1ccc(Nc2nccc(-c3ccc(Cl)cc3)n2)cc1)N1CC[C@@H](CO)C1,117% (inactive)
8,O=C(O)c1ccc2c(c1)nc(Nc1cccc(Cl)c1)c1ccncc12,78.1% (inactive)
9,CCN1CCC(c2cc(C)c3nc(-c4cc5c(C)nc(C)cn5n4)cc(=O)n3c2)CC1,89.8% (inactive)
10,CC(C)(C)NCc1cc(Nc2ccnc3cc(Cl)ccc23)c2c(c1O)CCCC2,95.1% (inactive)
11,CN(C)CCOc1ccc2nc(-c3cccc(OCc4ccccc4)c3)[nH]c2c1C#N,5.16% (active)
12,Cc1cc(C)c(Nc2ccnc(Nc3ccc(C#N)cc3)n2)c(C)c1,86.6% (inactive)
13,CC(C)Nc1cc2c(cn1)nc(Nc1cc(Cl)cc(C#N)c1)n2C1CCNCC1,79.1% (inactive)
14,CNC(=O)c1cc(Oc2ccc(NC(=O)Nc3ccc(Cl)c(C(F)(F)F)c3)c(F)c2)ccn1,74.4% (inactive)
